This note sets out measurements from PMC7862700, “An all-to-all approach to the identification of sequence-specific readers for epigenetic DNA modifications on cytosine”.

Holding throughout (assay): DAPPL (digital affinity profiling via proximity ligation, sequencing); 10 mM Tris-HCl pH 7.5, 50 mM NaCl, 1 mM DTT, 4% glycerol, room temperature, 30 min; GST-TFs on glutathione beads, 16-mer random dsDNA library, 0.1% formaldehyde crosslink after washing; high values mean tight binding
Holding throughout (conditions): protein: recombinant; tags: N-terminal GST; dsDNA, one strand shown

The target of one assay is T1, FLI1 (Homo sapiens, UniProt Q01543 1-452).
T1 sequence: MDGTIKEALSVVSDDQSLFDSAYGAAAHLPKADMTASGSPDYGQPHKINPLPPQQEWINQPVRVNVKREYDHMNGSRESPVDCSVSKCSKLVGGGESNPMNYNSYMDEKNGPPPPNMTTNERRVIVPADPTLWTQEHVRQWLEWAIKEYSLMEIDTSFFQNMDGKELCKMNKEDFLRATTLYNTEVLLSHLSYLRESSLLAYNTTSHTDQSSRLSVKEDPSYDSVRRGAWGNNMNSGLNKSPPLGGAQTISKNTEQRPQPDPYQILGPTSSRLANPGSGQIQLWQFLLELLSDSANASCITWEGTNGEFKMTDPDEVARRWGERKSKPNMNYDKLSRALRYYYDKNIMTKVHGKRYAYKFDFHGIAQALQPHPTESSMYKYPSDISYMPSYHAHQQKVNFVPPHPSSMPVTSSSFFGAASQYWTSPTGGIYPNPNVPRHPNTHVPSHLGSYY
The gist of the method: (§1)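 Binding signal is given per hexamer as its read frequency for a factor divided by its frequency in the tag-only sample. GST-fused human transcription factors were expressed in yeast, captured on glutathione beads, barcoded with DNA and pooled with that sample, then incubated with 200 nmole of a 16-mer random double-stranded DNA library in Tris/NaCl/DTT/glycerol buffer for 30 min at room temperature. The pools were then washed, crosslinked, proximity-ligated, amplified by PCR and sequenced on an Illumina NextSeq500.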

For a further assay, the target named is T2, ELK1 (Homo sapiens, UniProt P19419 1-428).
T2 sequence: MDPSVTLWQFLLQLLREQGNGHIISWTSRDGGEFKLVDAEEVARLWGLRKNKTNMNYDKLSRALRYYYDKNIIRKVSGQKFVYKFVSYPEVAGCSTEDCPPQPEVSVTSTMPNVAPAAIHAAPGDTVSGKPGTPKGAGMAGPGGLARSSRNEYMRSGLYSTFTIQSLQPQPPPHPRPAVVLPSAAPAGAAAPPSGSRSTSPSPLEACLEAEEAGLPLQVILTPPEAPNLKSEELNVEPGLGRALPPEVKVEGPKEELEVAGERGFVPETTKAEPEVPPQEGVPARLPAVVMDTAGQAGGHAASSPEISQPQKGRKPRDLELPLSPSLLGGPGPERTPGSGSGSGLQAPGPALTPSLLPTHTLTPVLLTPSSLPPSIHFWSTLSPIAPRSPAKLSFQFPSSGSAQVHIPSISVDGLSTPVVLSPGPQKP
A digest of the protocol: as §1

Another assay addresses T3, GABPA (Homo sapiens, UniProt Q06546 1-454).
T3 sequence: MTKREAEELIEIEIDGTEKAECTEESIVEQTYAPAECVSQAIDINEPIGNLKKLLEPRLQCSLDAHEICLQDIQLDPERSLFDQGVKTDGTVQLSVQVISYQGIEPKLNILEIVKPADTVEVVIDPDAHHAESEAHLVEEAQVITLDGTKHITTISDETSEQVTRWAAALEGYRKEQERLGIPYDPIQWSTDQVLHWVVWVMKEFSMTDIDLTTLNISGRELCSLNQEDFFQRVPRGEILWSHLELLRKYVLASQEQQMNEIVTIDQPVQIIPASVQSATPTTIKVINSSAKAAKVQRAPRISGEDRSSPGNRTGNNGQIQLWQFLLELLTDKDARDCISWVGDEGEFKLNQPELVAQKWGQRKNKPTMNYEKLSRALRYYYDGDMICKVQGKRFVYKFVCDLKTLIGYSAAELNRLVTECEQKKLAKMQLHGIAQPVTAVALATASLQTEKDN
The gist of the method: as §1

A further assay has as its target T4, ERG (Homo sapiens, UniProt P11308 1-479).
T4 sequence: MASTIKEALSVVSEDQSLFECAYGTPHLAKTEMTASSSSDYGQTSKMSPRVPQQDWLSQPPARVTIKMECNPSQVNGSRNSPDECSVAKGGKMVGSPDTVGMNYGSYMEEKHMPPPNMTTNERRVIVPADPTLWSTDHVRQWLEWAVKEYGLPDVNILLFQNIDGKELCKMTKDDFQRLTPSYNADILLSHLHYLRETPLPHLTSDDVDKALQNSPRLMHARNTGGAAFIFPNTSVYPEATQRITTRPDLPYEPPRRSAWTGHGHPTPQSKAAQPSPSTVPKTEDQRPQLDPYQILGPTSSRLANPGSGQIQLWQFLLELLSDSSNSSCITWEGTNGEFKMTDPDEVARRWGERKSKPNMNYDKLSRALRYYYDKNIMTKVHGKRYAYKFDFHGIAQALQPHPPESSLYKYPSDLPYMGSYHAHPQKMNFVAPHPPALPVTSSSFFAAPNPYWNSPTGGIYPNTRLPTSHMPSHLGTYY
The gist of the method:
as §1

The target of a further assay is ELF1 (Homo sapiens, UniProt P32519 1-619). The gist of the method: as §1
Another assay deals with T5, EHF (Homo sapiens, UniProt Q9NZC4 1-300).
T5 sequence: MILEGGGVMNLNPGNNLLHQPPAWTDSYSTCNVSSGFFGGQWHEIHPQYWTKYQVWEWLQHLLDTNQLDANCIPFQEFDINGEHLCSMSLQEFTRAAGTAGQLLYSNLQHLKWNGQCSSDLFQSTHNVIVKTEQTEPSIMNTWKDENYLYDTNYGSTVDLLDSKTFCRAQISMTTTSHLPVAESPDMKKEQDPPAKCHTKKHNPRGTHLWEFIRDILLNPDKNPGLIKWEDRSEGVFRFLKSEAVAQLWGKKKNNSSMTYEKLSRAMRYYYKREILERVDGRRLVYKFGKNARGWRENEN
A digest of the protocol: as §1

In another assay the target is SPI1 (Homo sapiens, UniProt P17947 1-270). The gist of the method:
as §1

Another assay concerns the target SPIB (Homo sapiens, UniProt Q01892 1-262). The gist of the method: as §1
The next assay has as its target T6, ELK3 (Homo sapiens, UniProt P41970 1-407).
T6 sequence: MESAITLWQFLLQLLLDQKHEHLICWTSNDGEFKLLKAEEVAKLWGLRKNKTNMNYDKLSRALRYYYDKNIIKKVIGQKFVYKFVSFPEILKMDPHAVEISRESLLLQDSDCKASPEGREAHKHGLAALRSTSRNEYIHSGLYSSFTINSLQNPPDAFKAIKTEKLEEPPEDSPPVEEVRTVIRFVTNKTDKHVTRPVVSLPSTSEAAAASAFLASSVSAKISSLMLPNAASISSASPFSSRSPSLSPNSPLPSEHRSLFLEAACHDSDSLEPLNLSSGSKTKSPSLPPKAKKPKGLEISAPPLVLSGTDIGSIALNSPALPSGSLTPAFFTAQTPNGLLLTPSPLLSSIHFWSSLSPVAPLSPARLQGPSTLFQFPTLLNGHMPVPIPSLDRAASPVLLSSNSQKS
A digest of the protocol:
as §1

The next assay addresses T7, FEV (Homo sapiens, UniProt Q99581 1-238).
T7 sequence: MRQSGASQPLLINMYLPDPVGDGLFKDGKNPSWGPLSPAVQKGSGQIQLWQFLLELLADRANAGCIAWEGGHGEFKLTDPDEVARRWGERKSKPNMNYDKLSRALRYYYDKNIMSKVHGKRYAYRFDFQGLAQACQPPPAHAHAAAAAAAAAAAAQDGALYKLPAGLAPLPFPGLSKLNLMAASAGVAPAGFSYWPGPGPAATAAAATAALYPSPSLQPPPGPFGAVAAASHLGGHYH
The gist of the method:
as §1

In the next assay the target is ETV5 (Homo sapiens, UniProt P41161 1-510). A digest of the protocol: as §1
A further assay deals with T8, SPIC (Homo sapiens, UniProt Q8N5J4 1-248).
T8 sequence: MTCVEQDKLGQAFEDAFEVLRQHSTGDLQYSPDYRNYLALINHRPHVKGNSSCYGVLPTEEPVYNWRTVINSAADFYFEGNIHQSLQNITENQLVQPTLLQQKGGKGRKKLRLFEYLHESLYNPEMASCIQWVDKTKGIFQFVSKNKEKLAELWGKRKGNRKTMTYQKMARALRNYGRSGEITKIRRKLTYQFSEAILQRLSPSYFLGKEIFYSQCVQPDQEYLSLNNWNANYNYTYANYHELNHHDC
A digest of the protocol: as §1

A further assay addresses ELF4 (Homo sapiens, UniProt Q99607 1-663). A digest of the protocol:
as §1

The next assay concerns the target T9, ELK4 (Homo sapiens, UniProt P28324-2 1-405).
T9 sequence: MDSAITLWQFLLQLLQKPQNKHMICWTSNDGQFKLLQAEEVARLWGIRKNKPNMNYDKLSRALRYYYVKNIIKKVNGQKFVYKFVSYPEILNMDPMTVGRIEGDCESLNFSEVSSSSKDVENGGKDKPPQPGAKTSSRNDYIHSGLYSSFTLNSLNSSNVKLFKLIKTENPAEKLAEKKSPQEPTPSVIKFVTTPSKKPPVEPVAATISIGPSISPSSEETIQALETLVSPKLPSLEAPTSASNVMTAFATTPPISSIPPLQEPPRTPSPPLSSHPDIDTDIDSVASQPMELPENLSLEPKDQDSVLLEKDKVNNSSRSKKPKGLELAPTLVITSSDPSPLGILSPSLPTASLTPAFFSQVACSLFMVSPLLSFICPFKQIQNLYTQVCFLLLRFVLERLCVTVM
The gist of the method: as §1

The next assay deals with T10, ETV2 (Homo sapiens, UniProt O00321 1-342).
T10 sequence: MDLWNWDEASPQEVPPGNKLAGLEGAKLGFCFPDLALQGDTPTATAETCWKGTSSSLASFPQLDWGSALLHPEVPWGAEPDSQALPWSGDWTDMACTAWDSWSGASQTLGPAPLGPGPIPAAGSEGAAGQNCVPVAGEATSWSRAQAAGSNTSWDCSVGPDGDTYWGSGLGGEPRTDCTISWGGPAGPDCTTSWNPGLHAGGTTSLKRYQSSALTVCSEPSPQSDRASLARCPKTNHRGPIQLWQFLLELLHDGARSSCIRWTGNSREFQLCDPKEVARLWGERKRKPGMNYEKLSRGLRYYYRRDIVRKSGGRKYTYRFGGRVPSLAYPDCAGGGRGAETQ
A digest of the protocol: as §1

The target of the next assay is CRX (Homo sapiens, UniProt O43186 1-299). The gist of the method: as §1
In a further assay the target is ETV1 (Homo sapiens, UniProt P50549 1-477). The gist of the method:
as §1

In the next assay the target is T11, ELF3 (Homo sapiens, UniProt P78545 1-371).
T11 sequence: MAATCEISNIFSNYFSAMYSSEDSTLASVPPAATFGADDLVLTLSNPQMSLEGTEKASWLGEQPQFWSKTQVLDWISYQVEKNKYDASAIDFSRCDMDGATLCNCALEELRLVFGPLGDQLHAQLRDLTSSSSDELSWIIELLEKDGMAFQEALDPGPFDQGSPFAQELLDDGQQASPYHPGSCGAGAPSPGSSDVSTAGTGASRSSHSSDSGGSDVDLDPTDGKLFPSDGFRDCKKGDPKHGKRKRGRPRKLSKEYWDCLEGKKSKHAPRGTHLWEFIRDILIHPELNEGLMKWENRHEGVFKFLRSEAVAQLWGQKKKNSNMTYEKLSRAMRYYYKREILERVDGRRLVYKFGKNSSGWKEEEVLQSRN
A digest of the protocol: as §1

ETV5, sequence (P41161 whole entry): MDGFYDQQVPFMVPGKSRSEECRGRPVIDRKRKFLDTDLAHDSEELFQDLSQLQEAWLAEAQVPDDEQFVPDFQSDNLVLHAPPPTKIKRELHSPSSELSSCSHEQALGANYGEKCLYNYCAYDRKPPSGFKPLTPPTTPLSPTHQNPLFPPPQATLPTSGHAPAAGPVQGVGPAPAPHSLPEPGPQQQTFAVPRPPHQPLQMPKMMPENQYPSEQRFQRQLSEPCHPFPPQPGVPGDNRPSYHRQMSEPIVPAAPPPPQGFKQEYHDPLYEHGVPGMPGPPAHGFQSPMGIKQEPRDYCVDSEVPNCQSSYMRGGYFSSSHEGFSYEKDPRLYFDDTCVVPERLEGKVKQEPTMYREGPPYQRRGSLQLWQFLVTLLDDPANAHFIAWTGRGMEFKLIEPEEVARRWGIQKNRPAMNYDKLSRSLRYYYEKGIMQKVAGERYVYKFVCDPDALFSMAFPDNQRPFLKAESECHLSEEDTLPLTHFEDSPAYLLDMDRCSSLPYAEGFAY
ELF4, sequence (Q99607 whole entry): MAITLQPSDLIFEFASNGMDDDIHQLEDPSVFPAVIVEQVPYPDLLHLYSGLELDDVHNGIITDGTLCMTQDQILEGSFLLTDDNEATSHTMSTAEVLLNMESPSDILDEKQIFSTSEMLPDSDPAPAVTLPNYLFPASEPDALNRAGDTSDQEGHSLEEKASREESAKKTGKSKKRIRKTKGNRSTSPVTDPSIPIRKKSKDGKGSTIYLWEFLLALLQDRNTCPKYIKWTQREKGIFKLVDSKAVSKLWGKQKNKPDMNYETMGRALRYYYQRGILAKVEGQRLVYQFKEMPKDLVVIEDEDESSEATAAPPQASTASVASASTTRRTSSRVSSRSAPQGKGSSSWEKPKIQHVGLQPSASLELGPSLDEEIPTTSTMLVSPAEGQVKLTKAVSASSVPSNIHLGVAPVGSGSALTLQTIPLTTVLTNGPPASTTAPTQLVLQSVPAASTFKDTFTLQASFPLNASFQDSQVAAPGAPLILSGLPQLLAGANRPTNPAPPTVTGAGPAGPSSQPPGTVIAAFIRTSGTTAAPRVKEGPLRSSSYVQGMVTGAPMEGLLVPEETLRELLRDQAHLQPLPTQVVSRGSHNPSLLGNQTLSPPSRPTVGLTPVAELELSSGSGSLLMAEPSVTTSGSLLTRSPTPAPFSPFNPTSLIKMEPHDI
ETV1, sequence (P50549 whole entry): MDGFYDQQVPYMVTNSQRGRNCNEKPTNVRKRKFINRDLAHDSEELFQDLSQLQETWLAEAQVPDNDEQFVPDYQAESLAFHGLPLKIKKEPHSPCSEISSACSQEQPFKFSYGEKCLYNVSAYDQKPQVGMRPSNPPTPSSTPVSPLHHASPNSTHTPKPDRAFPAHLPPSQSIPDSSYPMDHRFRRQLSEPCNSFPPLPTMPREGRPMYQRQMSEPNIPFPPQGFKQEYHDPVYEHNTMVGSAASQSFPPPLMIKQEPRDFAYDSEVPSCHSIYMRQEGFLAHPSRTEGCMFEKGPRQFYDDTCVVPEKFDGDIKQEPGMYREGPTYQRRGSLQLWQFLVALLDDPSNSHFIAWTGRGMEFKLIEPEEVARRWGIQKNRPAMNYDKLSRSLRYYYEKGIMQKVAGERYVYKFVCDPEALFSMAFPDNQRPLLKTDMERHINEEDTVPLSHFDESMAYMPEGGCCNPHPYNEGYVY
ELF1, sequence (P32519 whole entry): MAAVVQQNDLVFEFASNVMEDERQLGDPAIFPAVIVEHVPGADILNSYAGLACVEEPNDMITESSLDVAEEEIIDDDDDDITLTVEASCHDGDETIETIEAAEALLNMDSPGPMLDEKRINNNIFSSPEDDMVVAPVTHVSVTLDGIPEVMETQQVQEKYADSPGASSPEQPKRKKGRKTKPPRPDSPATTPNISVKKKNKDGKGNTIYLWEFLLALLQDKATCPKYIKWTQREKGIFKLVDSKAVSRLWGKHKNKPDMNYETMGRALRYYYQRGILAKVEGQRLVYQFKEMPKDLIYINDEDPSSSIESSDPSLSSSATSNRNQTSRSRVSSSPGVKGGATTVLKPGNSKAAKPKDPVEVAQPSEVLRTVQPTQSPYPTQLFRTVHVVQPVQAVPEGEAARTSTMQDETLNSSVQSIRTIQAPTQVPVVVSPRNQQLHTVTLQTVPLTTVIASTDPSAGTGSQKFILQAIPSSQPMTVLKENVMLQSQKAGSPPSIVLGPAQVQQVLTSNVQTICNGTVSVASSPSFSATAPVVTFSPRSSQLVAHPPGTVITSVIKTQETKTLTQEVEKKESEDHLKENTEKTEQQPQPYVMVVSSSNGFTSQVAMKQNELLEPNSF
SPIB, sequence (Q01892 whole entry): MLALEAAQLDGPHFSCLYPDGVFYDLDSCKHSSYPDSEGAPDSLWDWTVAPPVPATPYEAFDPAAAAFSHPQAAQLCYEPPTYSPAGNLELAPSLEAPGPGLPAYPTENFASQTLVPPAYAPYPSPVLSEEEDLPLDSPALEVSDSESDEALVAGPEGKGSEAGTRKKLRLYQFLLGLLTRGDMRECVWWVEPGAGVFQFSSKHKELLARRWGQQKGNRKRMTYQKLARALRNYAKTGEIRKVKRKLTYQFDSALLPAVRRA
CRX, sequence (O43186 whole entry): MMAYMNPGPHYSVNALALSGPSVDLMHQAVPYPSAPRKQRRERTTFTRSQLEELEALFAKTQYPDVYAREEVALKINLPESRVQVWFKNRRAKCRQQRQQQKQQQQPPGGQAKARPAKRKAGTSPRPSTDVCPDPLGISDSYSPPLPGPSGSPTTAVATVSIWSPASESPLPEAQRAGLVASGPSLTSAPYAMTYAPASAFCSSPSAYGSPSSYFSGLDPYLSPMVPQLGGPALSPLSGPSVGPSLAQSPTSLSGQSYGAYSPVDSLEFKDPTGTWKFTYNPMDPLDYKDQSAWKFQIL

Take TCAACG: the binding signal with FLI1 is 1.12 fold enrichment (6-mer frequency, TF over GST control); in the assay with ELK1 it was 1.05 fold enrichment (6-mer frequency, TF over GST control); with GABPA it was 1.09 fold enrichment (6-mer frequency, TF over GST control); with ERG it was 1.08 fold enrichment (6-mer frequency, TF over GST control); in the assay with ELF1 it was 1.14 fold enrichment (6-mer frequency, TF over GST control); with EHF it was 1.06 fold enrichment (6-mer frequency, TF over GST control). Also, the binding signal with SPI1 was 1 fold enrichment (6-mer frequency, TF over GST control); with SPIB it was 1.12 fold enrichment (6-mer frequency, TF over GST control); in the assay with ELK3 it was 1.22 fold enrichment (6-mer frequency, TF over GST control); with FEV, 1.06 fold enrichment (6-mer frequency, TF over GST control); in the assay with ETV5, 1.12 fold enrichment (6-mer frequency, TF over GST control); with SPIC, 1.1 fold enrichment (6-mer frequency, TF over GST control). The binding signal in the assay with ELF4 is 1.11 fold enrichment (6-mer frequency, TF over GST control); with ELK4, 1.09 fold enrichment (6-mer frequency, TF over GST control); in the assay with ETV2 it was 1.18 fold enrichment (6-mer frequency, TF over GST control); with CRX, 1.1 fold enrichment (6-mer frequency, TF over GST control); in the assay with ETV1, 1.15 fold enrichment (6-mer frequency, TF over GST control).
CGCTGC: the binding signal was 1.12 fold enrichment (6-mer frequency, TF over GST control) in the assay with FLI1; 1.04 fold enrichment (6-mer frequency, TF over GST control) with ELK1; 1.25 fold enrichment (6-mer frequency, TF over GST control) with GABPA; 1.22 fold enrichment (6-mer frequency, TF over GST control) in the assay with ERG; 1.14 fold enrichment (6-mer frequency, TF over GST control) in the assay with ELF1; 1.28 fold enrichment (6-mer frequency, TF over GST control) in the assay with EHF. The binding signal in the assay with SPI1 was 1.07 fold enrichment (6-mer frequency, TF over GST control); in the assay with SPIB, 1.22 fold enrichment (6-mer frequency, TF over GST control); in the assay with ELK3 it was 1.16 fold enrichment (6-mer frequency, TF over GST control); in the assay with FEV, 1.14 fold enrichment (6-mer frequency, TF over GST control); with ETV5 it was 1.18 fold enrichment (6-mer frequency, TF over GST control); in the assay with SPIC, 1.21 fold enrichment (6-mer frequency, TF over GST control). For the same sequence, the binding signal with ELF4 was 1.1 fold enrichment (6-mer frequency, TF over GST control); with ELK4 it was 1.2 fold enrichment (6-mer frequency, TF over GST control); in the assay with ELF3, 1.03 fold enrichment (6-mer frequency, TF over GST control); with ETV1 it was 1.21 fold enrichment (6-mer frequency, TF over GST control).
